Source: PubChem (Broad Institute)
MLL AF4-AF9 inh – inhibitors of AF4 peptide binding to AF9, primary screen, biochemical, AlphaScreen, biotin-AF4 peptide, FLAG-AF9, single point. Protein AF-9 (Homo sapiens), P42568. inhibition, % at 10 µM. actives 0.47% (n = 350,000). AID 651704, 2012;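 active = every replicate reaching a set inhibition limit, whatever the replicate mean, cut at about 25% in these data; inconclusive = mean inhibition reaches that limit but some replicates miss it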;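 also: 0% = plate neutral control median and 100% = total signal loss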
Target sequence (P42568 whole entry, looked up): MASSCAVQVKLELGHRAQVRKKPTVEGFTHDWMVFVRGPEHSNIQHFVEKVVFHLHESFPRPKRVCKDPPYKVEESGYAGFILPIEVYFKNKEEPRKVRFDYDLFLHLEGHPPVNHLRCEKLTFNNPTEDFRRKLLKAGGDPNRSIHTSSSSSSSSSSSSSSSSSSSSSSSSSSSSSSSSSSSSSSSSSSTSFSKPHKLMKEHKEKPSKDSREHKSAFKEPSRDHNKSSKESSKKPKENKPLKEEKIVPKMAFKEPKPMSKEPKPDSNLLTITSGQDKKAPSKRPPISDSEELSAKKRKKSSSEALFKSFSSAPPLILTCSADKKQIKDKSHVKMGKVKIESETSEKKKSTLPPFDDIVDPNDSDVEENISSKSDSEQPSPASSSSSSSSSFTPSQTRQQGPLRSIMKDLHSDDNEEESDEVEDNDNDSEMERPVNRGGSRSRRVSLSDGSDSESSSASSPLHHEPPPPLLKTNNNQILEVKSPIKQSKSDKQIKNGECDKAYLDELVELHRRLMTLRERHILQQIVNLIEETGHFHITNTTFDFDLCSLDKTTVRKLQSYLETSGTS
FGF22 binding – binders of human FGF22 protein, primary screen, FGF22 synaptogenesis inhibitor project, biophysical, thermal shift, single point | actives 1.5% (n = 340,000) | activity (Tm shift, normalised), % at 9.99 µM | AID 651658, 2012 | recombinant FGF22 thermal shift, SYPRO orange fluorescence; percent of sucrose octasulfate shift, DMSO zero;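 active = mean Tm shift, scaled 0 neutral to 100 positive control, at about 1.3% or above, every replicate too, limit read from the data; inconclusive = no clear call, values can overlap the other calls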
RAD52 inh – RAD52 DNA annealing inhibitors, primary screen, biochemical, FRET, single point, set 2. DNA repair protein RAD52 homolog (Homo sapiens), P43351. recombinant RAD52 DNA annealing, FRET fluorescence. inhibition, % at 18.7 µM. actives 0.46% (n = 360,000). AID 651710, 2012;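 active = every replicate showing at least 50% inhibition; inconclusive = mean inhibition at least 50% but not in every replicate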
ERAP1 HTS inh – human ERAP1 aminopeptidase inhibitors, primary screen, biochemical, single point, plate reader | AID 652197, 2013 | actives 0.15% (n = 340,000) | recombinant ERAP1, Leu-AMC fluorescence, 60 min | inhibition, % at 10.7 µM | Endoplasmic reticulum aminopeptidase 1 (Homo sapiens), Q9NZ08;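 active = mean replicate inhibition of at least 30%, or all replicates individually reaching that 30% level; inactive = mean below 30% and not every replicate reaching it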;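 also: 0% = neutral control wells and 100% = L-leucinethiol positive control wells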
DENV2 CPE rescue – inhibitors of DENV2 cytopathic effect, primary screen, cell-based, plate reader, single concentration | actives 1.7% (n = 350,000) | CPE inhibition, % at 9.99 µM | AID 651640, 2012 | DENV2-infected cells, cytopathic effect rescue; in the data active = CPE inhibition above about 20%, passing the limit was not always enough; inconclusive = no clear call, values can overlap the other calls; tested in BHK-21 cells;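 also: 0% = median of neutral control wells and 100% = median of positive control wells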
Starred values were filed as active, the others as inactive; ? = inconclusive; · = no result shown. Compounds with a hit are over-represented: about 4% of the library has one in this group of screens.

SMILES	MLL AF4-AF9 inh	FGF22 binding	RAD52 inh	ERAP1 HTS inh	DENV2 CPE rescue
Cc1cccc(-c2ncc(CN3CCN(C4CCCC4)C(CCO)C3)cn2)c1 (stereo not given)	0.0	0.3	-15.1	-7.9	5.1
Clc1cc(Br)ccc1OCCCn1ccnc1	2.5	0.0	-5.8	-1.5	36.6*
O=C(C[C@H]1C[C@@H]2c3cc(NC(=O)Nc4ccccc4F)ccc3O[C@@H]2[C@@H](CO)O1)NC1CCCC1	-3.3	0.1	-11.5	-4.0	22.9*
O=C(C1CC1)N1[C@H](CO)[C@@H]2c3ccccc3N(S(=O)(=O)c3ccc(F)cc3)C[C@@H]21	2.2	0.6	2.0	-2.6	4.0
Cn1cc(CCNC(=O)CC2C(=O)NCCN2Cc2cccc(Oc3ccccc3)c2)cn1 (stereo not given)	2.0	44.0*	-30.1	-4.2	2.1
O=C(Nc1ccc(Cl)cn1)C1C(c2ccccc2)C1(Cl)Cl (stereo not given)	-2.8	43.7*	-33.8	-0.3	8.7
C=CCOc1ccccc1OCC(O)CNC(C)C (stereo not given)	-0.7	0.0	-3.5	-0.6	39.7*
COC(=O)c1ccc(Sc2ccccn2)c([N+](=O)[O-])c1	11.4	0.0	-11.0	-2.3	87.9*
COc1ccc(-n2c(=O)c3ccccc3n(CC(=O)NCC3CCCO3)c2=O)cc1 (stereo not given)	-0.6	44.2*	9.8	-1.8	10.4
O=c1c2cc(-c3ccccc3)sc2nc2n1CCC2	-0.2	44.1*	-0.8	-3.4	6.7
C[C@@H]1CC[C@]2(O[C@H](CCO)C[C@H](O)[C@H]2O)O1	0.7	-0.1	-5.2	2.2	39.2*
CC(C)c1cn(CC[C@H]2CC[C@H](NC(=O)C3CC3)[C@@H](CO)O2)nn1	5.1	0.0	-1.5	-3.0	7.3
C[C@@H]1CCCCO[C@H](CN(C)Cc2ccc3c(c2)OCO3)[C@@H](C)CN([C@@H](C)CO)C(=O)c2cc(NS(=O)(=O)c3ccc(Cl)cc3)ccc2O1	14.6	·	61.5*	-2.8	-4.1
NNC(=O)CN1C(c2ccccc2)=Nc2ccc(Br)cc2C1c1ccccc1 (stereo not given)	0.2	43.1*	-2.4	0.2	3.8
C[C@@H]1CN([C@@H](C)CO)S(=O)(=O)c2ccc(C#CC(C)(C)O)cc2O[C@H]1CN(C)C(=O)C1CCC1	-3.2	-0.2	3.4	-1.8	·
C[C@H]1CN([C@@H](C)CO)C(=O)Cc2cc(NC(=O)Nc3ccc(F)cc3)ccc2O[C@H]1CN(C)Cc1ccc(C(=O)Nc2ccccc2N)cc1	-1.2	0.8	-13.8	-0.6	-6.5
CCN1CCN(C(=O)c2ccc3c(c2)N(Cc2ccccc2)C(=O)c2ccccc2S3=O)CC1 (stereo not given)	49.5*	0.0	2.1	2.2	10.0
C[C@H](CO)N1C[C@H](C)[C@H](CN(C)C(=O)c2cccc(F)c2)Oc2ncc(-c3cncnc3)cc2C1=O	-3.5	·	-5.2	2.0	5.4
COc1cccc(S(=O)(=O)N[C@H]2C=C[C@@H](CC(=O)NC3Cc4ccccc4C3)O[C@H]2CO)c1	0.7	0.2	-7.2	-3.9	-9.4
O=C(c1cccnc1)N1CC(=O)N2[C@H](CO)[C@@H](c3ccc(-c4ccc(F)cc4)cc3)[C@H]2C1	15.1	·	-9.0	-1.8	-1.1
COCC1OC(OC(C)C(O)c2cnc3nc(N)[nH]c(=O)c3n2)C(O)C(OC)C1O (stereo not given)	8.8	0.1	-14.5	32.8*	-5.5
O=C(/C=C/c1ccccc1Cl)Nc1ccc(Cl)cn1	-0.9	42.9*	-14.9	-0.6	·
COc1ccc(CN(C)C[C@@H]2Oc3ccc(NC(=O)Cc4ccccc4)cc3CC(=O)N([C@@H](C)CO)C[C@H]2C)cc1	-1.5	-0.3	4.4	-2.8	0.5
CC(=O)Nc1cccc(C(=O)OCc2ccc([N+](=O)[O-])cc2)c1	-1.1	43.2*	10.0	-2.0	-8.2
COc1ccc(CCC(C)NCc2ccc(F)cc2)cc1 (stereo not given)	-1.3	0.1	-1.3	1.2	32.6*
SMILES	MLL AF4-AF9 inh	FGF22 binding	RAD52 inh	ERAP1 HTS inh	DENV2 CPE rescue
CC(C)(O)C#Cc1ccc(CN2CCN(Cc3ccsc3)C(CCO)C2)cc1 (stereo not given)	0.0	43.3*	-25.9	-3.2	-0.1
Cc1noc(C)c1NC(=O)Nc1ccc2c(c1)C(=O)N([C@@H](C)CO)C[C@@H](C)[C@@H](CN(C)C(=O)Nc1ccc(C(F)(F)F)cc1)O2	2.2	-0.5	11.4	-3.4	32.2*
Oc1ccccc1C=Nc1cccc2ccccc12	-3.0	-0.1	1.3	-1.4	-10.6
CCN(CC)Cc1c(C(=O)N/N=C/c2ccncc2)nnn1-c1nonc1N	-3.3	0.0	-11.7	·	5.2
CCc1nnc(NC(=O)CN2C(=O)NC3(CCCC3)C2=O)s1	-0.4	0.0	-16.2	39.0*	-1.0
Cn1cc(C[C@@H](N)C(=O)O)c2ccccc21	-16.6	0.7	19.3	2.7	1.1
COc1cc(NC(=O)[C@@H](Cc2ccccc2)NC(=O)[C@H]2O[C@@H](n3ccc(=O)[nH]c3=O)[C@H](O)[C@@H]2O)cc(OC)c1OC	·	0.2	-18.9	-1.9	42.9*
COc1cccc(-c2ccc3c(c2)[C@H]2[C@H](CCN2C(=O)NC2CCCC2)[C@H](CO)N3C)c1	4.7	0.5	-33.0	1.3	-21.8
O=C(Nc1ccc(Cl)cc1)N[C@@H]1CC[C@H](CCn2cc(C3(O)CCCC3)nn2)O[C@@H]1CO	-12.3	0.9	-7.2	1.4	-0.8
Cc1noc(C)c1NC(=O)N(C)C[C@H]1Oc2cc(C#CCC3CCCC3)ccc2S(=O)(=O)N([C@H](C)CO)C[C@@H]1C	4.2	-0.7	16.4	0.6	-3.4
COCC(=O)N1CC2(CN(C(=O)NC(C)C)C2)c2c(n(C)c3cc(OC)ccc23)[C@@H]1CO	-4.4	0.1	·	·	25.8*
Cc1ccc(S(=O)(=O)N[C@H]2CC[C@H](CCNC(=O)C3CCCC3)O[C@@H]2CO)cc1	-2.6	-0.5	2.1	2.3	72.0*
C/C=C/c1ccc([C@H]2[C@@H](CO)N(CCC(F)(F)F)C23CN(C(C)=O)C3)cc1	1.6	-0.1	-16.5	1.8	1.9
